# Measurements published in article PMC7862700, “An all-to-all approach to the identification of sequence-specific readers for epigenetic DNA modifications on cytosine”.
# Assays:
# Test in all cases: DAPPL (digital affinity profiling via proximity ligation, sequencing); 10 mM Tris-HCl pH 7.5, 50 mM NaCl, 1 mM DTT, 4% glycerol, room temperature, 30 min; GST-TFs on glutathione beads, 16-mer random dsDNA library, 0.1% formaldehyde crosslink after washing; high values mean tight binding
# FLI1 = molecular target: T1, FLI1 (Homo sapiens, UniProt Q01543 1-452); details: protein: recombinant; tags: N-terminal GST; dsDNA, one strand shown
# T1 sequence: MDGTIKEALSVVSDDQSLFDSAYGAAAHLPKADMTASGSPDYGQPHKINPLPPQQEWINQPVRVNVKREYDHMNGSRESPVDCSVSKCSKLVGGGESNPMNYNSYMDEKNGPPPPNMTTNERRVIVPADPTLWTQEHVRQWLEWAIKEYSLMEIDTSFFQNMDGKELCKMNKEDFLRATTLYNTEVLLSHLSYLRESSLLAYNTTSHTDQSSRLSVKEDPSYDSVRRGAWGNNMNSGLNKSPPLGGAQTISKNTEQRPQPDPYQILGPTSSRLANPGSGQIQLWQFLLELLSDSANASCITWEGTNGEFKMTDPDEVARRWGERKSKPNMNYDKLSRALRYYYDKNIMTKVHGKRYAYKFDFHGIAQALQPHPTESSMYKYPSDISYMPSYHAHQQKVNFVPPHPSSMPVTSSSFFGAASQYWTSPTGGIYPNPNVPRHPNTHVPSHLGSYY
# Outline: (§1)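 Human transcription factors carrying a GST fusion were produced in yeast, bound to glutathione beads, tagged with DNA barcodes and pooled together with a tag-only sample. Each pool was held with 200 nmole of a random double-stranded 16-mer DNA library in Tris/NaCl/DTT/glycerol buffer for 30 min at room temperature, then washed, crosslinked in 0.1% formaldehyde, proximity-ligated with BsaI/T4 ligase (1 h, 37 °C), PCR-amplified and sequenced on an Illumina NextSeq500. Binding signal is the read frequency of each hexamer for a given factor divided by its frequency in the tag-only sample.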
# ELK1 = molecular target: T2, ELK1 (Homo sapiens, UniProt P19419 1-428); details: protein: recombinant; tags: N-terminal GST; dsDNA, one strand shown
# T2 sequence: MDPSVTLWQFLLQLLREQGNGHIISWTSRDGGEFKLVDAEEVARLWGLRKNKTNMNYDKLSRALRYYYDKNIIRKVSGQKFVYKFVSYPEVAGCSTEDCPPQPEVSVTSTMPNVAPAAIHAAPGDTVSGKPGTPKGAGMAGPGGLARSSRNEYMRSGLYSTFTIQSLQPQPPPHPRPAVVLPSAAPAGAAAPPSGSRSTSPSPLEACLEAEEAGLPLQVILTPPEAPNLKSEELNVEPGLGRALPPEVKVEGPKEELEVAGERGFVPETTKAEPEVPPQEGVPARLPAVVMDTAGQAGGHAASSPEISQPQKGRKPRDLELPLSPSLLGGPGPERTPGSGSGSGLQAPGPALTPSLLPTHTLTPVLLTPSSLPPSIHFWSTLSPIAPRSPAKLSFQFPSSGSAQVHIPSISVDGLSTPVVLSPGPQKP
# Outline: as §1
# GABPA = molecular target: T3, GABPA (Homo sapiens, UniProt Q06546 1-454); details: protein: recombinant; tags: N-terminal GST; dsDNA, one strand shown
# T3 sequence: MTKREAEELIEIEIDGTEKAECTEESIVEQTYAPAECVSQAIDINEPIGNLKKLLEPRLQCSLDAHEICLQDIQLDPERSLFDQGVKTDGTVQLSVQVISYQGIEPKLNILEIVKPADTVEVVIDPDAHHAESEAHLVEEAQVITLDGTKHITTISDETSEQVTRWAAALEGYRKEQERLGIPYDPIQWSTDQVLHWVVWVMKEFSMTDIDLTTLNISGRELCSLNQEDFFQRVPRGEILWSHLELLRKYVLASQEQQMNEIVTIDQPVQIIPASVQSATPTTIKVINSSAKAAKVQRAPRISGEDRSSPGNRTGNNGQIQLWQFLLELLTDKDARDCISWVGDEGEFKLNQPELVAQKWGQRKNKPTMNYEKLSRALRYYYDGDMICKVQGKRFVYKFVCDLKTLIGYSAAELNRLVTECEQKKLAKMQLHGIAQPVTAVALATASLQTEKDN
# Outline: as §1
# ERG = molecular target: T4, ERG (Homo sapiens, UniProt P11308 1-479); details: protein: recombinant; tags: N-terminal GST; dsDNA, one strand shown
# T4 sequence: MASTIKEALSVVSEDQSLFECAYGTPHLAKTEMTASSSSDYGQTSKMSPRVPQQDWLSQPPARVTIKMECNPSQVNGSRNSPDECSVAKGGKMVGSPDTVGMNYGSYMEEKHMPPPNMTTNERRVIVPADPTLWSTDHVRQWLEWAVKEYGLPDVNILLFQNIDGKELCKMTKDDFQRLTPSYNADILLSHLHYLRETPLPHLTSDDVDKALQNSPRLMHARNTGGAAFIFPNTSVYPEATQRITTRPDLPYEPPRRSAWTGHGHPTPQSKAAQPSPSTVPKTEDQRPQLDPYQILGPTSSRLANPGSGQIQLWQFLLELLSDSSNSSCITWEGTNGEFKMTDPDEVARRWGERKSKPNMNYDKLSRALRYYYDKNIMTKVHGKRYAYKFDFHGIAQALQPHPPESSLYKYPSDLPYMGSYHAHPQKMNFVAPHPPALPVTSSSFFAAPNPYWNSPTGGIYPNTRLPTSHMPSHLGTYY
# Outline: as §1
# ELF1 = ELF1 (Homo sapiens, UniProt P32519 1-619); details: protein: recombinant; tags: N-terminal GST; dsDNA, one strand shown
# Outline: as §1
# EHF = molecular target: T5, EHF (Homo sapiens, UniProt Q9NZC4 1-300); details: protein: recombinant; tags: N-terminal GST; dsDNA, one strand shown
# T5 sequence: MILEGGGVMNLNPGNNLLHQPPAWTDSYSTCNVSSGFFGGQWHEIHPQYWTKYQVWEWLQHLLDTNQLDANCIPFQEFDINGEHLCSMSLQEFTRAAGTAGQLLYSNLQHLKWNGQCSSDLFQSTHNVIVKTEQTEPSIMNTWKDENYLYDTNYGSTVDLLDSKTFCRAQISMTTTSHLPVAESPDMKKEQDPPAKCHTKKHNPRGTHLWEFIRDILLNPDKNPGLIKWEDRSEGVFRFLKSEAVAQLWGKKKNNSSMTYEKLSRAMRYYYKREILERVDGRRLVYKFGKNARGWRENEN
# Outline: as §1
# SPI1 = SPI1 (Homo sapiens, UniProt P17947 1-270); details: protein: recombinant; tags: N-terminal GST; dsDNA, one strand shown
# Outline: as §1
# SPIB = SPIB (Homo sapiens, UniProt Q01892 1-262); details: protein: recombinant; tags: N-terminal GST; dsDNA, one strand shown
# Outline: as §1
# ELK3 = molecular target: T6, ELK3 (Homo sapiens, UniProt P41970 1-407); details: protein: recombinant; tags: N-terminal GST; dsDNA, one strand shown
# T6 sequence: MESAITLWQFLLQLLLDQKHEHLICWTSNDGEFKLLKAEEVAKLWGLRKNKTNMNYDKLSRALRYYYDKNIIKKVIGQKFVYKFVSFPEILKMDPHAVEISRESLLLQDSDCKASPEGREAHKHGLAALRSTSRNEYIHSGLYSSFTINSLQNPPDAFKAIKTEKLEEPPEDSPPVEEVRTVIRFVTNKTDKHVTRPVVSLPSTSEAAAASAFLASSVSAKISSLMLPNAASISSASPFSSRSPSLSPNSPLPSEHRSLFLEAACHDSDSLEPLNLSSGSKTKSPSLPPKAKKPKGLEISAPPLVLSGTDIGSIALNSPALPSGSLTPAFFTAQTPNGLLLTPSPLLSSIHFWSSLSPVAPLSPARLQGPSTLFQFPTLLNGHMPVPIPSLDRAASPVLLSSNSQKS
# Outline: as §1
# FEV = molecular target: T7, FEV (Homo sapiens, UniProt Q99581 1-238); details: protein: recombinant; tags: N-terminal GST; dsDNA, one strand shown
# T7 sequence: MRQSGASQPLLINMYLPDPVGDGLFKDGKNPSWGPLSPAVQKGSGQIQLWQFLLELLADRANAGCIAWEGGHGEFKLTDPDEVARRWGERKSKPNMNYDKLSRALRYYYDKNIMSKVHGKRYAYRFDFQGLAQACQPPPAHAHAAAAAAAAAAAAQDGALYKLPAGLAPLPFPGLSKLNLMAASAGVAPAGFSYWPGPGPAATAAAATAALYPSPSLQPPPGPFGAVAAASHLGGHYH
# Outline: as §1
# ETV5 = ETV5 (Homo sapiens, UniProt P41161 1-510); details: protein: recombinant; tags: N-terminal GST; dsDNA, one strand shown
# Outline: as §1
# HSF1 = HSF1 (Homo sapiens, UniProt Q00613 1-529); details: protein: recombinant; tags: N-terminal GST; chain copies: 3; dsDNA, one strand shown
# Outline: as §1
# SPIC = molecular target: T8, SPIC (Homo sapiens, UniProt Q8N5J4 1-248); details: protein: recombinant; tags: N-terminal GST; dsDNA, one strand shown
# T8 sequence: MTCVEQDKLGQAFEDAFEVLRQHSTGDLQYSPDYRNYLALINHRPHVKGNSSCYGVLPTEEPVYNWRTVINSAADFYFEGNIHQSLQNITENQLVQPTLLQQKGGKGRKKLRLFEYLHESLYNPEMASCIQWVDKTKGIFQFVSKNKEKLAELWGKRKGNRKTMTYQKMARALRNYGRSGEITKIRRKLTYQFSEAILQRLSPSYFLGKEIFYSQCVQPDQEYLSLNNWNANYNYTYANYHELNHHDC
# Outline: as §1
# ELF4 = ELF4 (Homo sapiens, UniProt Q99607 1-663); details: protein: recombinant; tags: N-terminal GST; dsDNA, one strand shown
# Outline: as §1
# ELK4 = molecular target: T9, ELK4 (Homo sapiens, UniProt P28324-2 1-405); details: protein: recombinant; tags: N-terminal GST; dsDNA, one strand shown
# T9 sequence: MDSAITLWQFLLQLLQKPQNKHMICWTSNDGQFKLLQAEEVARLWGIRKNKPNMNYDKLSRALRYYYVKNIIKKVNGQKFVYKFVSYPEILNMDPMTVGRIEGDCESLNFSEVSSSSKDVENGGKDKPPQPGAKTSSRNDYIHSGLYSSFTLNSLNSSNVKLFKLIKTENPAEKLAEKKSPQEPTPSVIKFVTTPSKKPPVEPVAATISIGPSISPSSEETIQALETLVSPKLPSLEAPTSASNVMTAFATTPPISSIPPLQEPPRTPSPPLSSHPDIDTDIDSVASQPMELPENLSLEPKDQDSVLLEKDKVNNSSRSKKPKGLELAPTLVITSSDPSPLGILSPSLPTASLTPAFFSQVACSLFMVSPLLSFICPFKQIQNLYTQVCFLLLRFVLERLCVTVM
# Outline: as §1
# ETV2 = molecular target: T10, ETV2 (Homo sapiens, UniProt O00321 1-342); details: protein: recombinant; tags: N-terminal GST; dsDNA, one strand shown
# T10 sequence: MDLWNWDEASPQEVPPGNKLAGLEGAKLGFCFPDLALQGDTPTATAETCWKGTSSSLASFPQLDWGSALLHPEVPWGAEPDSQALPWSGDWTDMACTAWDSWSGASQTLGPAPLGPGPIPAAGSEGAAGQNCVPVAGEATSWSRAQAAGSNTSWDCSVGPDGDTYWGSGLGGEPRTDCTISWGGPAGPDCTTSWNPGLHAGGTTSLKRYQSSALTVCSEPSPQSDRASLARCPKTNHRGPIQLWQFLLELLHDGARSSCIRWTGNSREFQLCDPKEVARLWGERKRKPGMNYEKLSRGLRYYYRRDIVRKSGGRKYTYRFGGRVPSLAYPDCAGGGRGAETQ
# Outline: as §1
# ELF3 = molecular target: T11, ELF3 (Homo sapiens, UniProt P78545 1-371); details: protein: recombinant; tags: N-terminal GST; dsDNA, one strand shown
# T11 sequence: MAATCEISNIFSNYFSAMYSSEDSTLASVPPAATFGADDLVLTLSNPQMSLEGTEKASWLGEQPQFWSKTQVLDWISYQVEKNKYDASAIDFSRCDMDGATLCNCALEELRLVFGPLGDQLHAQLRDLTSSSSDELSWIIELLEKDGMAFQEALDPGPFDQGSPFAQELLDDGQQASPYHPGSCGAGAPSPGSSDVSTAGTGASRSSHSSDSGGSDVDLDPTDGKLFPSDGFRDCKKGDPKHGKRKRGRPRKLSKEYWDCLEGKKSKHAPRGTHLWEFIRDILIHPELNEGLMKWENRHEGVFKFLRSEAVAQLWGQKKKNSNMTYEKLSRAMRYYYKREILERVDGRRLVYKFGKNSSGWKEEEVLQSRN
# Outline: as §1
# CRX = CRX (Homo sapiens, UniProt O43186 1-299); details: protein: recombinant; tags: N-terminal GST; dsDNA, one strand shown
# Outline: as §1
# ETV1 = ETV1 (Homo sapiens, UniProt P50549 1-477); details: protein: recombinant; tags: N-terminal GST; dsDNA, one strand shown
# Outline: as §1
# Sequence of ELF4 (Q99607 whole entry): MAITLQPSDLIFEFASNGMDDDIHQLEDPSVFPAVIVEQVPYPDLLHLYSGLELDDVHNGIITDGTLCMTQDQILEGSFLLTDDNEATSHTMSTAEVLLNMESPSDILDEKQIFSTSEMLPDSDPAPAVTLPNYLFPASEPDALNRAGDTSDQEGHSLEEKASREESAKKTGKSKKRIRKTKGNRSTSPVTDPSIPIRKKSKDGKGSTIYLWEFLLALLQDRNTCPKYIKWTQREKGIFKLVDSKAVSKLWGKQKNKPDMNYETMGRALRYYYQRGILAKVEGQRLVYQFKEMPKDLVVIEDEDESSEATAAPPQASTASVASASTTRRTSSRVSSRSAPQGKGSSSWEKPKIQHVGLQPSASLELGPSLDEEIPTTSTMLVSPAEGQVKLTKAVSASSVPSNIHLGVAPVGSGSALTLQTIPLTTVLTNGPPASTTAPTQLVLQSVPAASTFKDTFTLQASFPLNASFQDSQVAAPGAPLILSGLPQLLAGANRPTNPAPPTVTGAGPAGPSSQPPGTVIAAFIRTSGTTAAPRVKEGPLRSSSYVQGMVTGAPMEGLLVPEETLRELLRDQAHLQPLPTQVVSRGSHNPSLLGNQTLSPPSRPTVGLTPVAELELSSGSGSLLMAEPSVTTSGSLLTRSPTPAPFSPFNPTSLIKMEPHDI
# Sequence of HSF1 (Q00613 whole entry): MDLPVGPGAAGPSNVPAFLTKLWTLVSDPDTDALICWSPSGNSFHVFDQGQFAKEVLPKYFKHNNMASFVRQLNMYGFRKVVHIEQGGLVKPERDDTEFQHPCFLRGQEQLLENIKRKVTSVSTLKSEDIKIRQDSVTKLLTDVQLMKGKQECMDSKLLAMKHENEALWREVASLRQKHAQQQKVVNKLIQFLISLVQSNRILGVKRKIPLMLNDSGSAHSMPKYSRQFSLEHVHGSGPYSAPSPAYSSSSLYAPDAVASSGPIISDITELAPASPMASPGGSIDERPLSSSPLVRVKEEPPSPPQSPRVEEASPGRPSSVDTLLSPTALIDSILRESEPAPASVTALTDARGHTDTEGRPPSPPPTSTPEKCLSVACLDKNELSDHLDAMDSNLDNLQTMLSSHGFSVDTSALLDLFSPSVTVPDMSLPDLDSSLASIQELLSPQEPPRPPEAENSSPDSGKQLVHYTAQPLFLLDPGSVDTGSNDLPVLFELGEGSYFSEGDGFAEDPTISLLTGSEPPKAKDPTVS
# Sequence of CRX (O43186 whole entry): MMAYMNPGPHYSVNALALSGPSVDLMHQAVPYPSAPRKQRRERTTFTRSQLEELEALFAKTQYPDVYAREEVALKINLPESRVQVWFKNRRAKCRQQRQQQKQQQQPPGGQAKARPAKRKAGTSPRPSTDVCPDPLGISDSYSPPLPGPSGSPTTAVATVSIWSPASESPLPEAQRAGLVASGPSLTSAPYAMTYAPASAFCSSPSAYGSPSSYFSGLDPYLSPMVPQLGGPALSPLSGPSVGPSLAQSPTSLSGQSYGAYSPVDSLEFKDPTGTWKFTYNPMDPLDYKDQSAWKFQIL
# Sequence of ETV5 (P41161 whole entry): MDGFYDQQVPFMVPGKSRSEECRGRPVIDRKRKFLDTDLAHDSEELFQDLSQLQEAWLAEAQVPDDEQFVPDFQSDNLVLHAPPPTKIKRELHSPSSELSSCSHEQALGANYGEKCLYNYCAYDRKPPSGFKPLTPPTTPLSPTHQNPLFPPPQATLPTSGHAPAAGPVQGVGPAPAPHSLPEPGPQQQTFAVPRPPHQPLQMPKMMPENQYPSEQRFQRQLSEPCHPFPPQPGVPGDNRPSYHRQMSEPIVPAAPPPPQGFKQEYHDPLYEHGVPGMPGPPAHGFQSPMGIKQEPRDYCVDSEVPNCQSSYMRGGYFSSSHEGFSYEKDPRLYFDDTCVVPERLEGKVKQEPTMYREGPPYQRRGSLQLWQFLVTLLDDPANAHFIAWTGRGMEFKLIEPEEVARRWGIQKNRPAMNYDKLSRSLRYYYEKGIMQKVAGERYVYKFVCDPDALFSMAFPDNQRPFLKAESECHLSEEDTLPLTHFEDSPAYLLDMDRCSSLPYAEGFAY
# Sequence of ETV1 (P50549 whole entry): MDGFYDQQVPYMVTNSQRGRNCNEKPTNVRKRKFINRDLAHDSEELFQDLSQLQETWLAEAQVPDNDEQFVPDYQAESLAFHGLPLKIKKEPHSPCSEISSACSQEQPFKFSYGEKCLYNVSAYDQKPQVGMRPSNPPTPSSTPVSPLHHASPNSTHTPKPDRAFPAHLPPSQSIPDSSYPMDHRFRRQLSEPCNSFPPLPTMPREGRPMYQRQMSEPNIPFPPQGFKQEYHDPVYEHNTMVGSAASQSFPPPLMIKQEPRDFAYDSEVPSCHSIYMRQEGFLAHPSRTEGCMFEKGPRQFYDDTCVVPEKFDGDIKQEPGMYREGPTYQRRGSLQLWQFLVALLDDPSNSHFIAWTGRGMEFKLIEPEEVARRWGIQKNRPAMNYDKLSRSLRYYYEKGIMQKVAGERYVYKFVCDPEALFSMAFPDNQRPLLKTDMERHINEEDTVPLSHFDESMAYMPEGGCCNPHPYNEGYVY
# Sequence of SPIB (Q01892 whole entry): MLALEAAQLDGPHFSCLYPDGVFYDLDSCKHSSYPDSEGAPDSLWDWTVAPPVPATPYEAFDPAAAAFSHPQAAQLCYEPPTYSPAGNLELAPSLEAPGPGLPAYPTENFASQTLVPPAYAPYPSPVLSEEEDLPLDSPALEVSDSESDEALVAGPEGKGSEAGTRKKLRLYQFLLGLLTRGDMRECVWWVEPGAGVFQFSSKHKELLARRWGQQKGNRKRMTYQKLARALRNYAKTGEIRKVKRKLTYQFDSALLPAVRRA
# Sequence of ELF1 (P32519 whole entry): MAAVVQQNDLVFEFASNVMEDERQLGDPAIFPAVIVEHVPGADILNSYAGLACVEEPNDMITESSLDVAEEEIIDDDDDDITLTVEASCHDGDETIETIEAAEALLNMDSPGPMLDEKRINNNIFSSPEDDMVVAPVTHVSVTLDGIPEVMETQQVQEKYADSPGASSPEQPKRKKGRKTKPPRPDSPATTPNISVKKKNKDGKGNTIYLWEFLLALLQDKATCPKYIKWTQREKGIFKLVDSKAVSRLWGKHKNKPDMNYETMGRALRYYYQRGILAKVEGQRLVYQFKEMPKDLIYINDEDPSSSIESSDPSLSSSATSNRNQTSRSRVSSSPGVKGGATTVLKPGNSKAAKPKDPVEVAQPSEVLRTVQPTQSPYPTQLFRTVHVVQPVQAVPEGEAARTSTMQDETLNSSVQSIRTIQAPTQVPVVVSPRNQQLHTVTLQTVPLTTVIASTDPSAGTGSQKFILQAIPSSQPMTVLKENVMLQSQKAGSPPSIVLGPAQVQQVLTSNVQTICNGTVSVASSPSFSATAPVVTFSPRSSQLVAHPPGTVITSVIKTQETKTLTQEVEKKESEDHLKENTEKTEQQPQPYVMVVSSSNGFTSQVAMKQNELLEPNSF
sequence,measurement,setting,value
TTCTTT,binding signal,FLI1,"1.18 fold enrichment (6-mer frequency, TF over GST control)"
same,binding signal,ELK1,"1.13 fold enrichment (6-mer frequency, TF over GST control)"
same,binding signal,GABPA,"1.21 fold enrichment (6-mer frequency, TF over GST control)"
same,binding signal,ERG,"1.27 fold enrichment (6-mer frequency, TF over GST control)"
same,binding signal,ELF1,"1.35 fold enrichment (6-mer frequency, TF over GST control)"
same,binding signal,EHF,"1.11 fold enrichment (6-mer frequency, TF over GST control)"
same,binding signal,SPI1,"1.23 fold enrichment (6-mer frequency, TF over GST control)"
same,binding signal,SPIB,"1.21 fold enrichment (6-mer frequency, TF over GST control)"
same,binding signal,ELK3,"1.17 fold enrichment (6-mer frequency, TF over GST control)"
same,binding signal,FEV,"1.19 fold enrichment (6-mer frequency, TF over GST control)"
same,binding signal,ETV5,"1.14 fold enrichment (6-mer frequency, TF over GST control)"
same,binding signal,HSF1,"1.7 fold enrichment (6-mer frequency, TF over GST control)"
same,binding signal,SPIC,"1.2 fold enrichment (6-mer frequency, TF over GST control)"
same,binding signal,ELF4,"1.28 fold enrichment (6-mer frequency, TF over GST control)"
same,binding signal,ELK4,"1.25 fold enrichment (6-mer frequency, TF over GST control)"
same,binding signal,ETV2,"1.27 fold enrichment (6-mer frequency, TF over GST control)"
same,binding signal,ELF3,"1.28 fold enrichment (6-mer frequency, TF over GST control)"
same,binding signal,CRX,"1.44 fold enrichment (6-mer frequency, TF over GST control)"
same,binding signal,ETV1,"1.29 fold enrichment (6-mer frequency, TF over GST control)"
